What follows are compounds tested on glycogen synthase kinase-3 (GSK3A per assay name; protocol says GSK3B) (assay: compounds binding glycogen synthase kinase-3 – biochemical, small-molecule microarray, 635 nm fluorescence, GSK3A, primary screen (AID 1103; further: the record names both GSK3A and GSK3B)). Details: fluorescence 635 nm, higher = more signal.
In the case of `COc1cc(CO)cc(I)c1O[C@H]1C=C(C(=O)NCCO)C[C@@H](N(C(=O)c2cc3ccccc3oc2=O)C2CCCCCC2)[C@@H]1O`, the composite z-score is reported as -0.314. Work on `O=C1C2C=CC(C(O)C=Cc3ccc([N+](=O)[O-])cc3)N(n3cnnc3)C2C(=O)N1Cc1ccccc1` (configuration not stated) yielded a composite z-score of 0.587. For `COCCOC(=O)N1C(=O)[C@@]2(c3ccccc31)[C@H](C(=O)N1CCc3cc(OC)c(OC)cc3C1)[C@H]1C(=O)O[C@H](c3ccccc3)[C@H](c3ccccc3)N1[C@@H]2c1ccc(O)cc1`, the composite z-score was 0.691. With `C#CCN(C/C=C/c1ccccc1)[C@H](CO)c1ccccc1` the composite z-score was 0.0831. With `O=C1OCCC=C[C@H]2OC34C=CCN(c5ccc(Cl)cc5)C(=O)[C@H]3N(CCCO)C(=O)[C@@H]4C12` (some centres not stated) the composite z-score was -1.4. Work on `CCCCC(O)C1C=CC2C(=O)N(C)C(=O)C2N1N1CCCCC1` (configuration not stated) yielded a composite z-score of -0.0038. `COc1cc2c(cc1OC)CN(C(=O)[C@H]1[C@@H]3C(=O)O[C@@H](c4ccccc4)[C@@H](c4ccccc4)N3[C@@H](c3ccccc3OCCO)[C@]13C(=O)Nc1ccc(C#CCCO)cc13)CC2` was tested, and the composite z-score was 1.28. `COCCCNC(=O)[C@@]1(Cc2ccccc2)N=C(c2ccc(OCCCO)cc2)O[C@H]1c1ccccc1CN=[N+]=[N-]` showed a composite z-score of 1.28. For `CC(C)Cc1ccc(CN2CC[C@@H](N)C2)cc1`, the composite z-score was -0.727. `C[N+](C)(C)CCCC[C@@H]1NC(=O)[C@H]2C[C@@H](C(=O)NCCCCCCNC(=O)CS)[C@@H](c3ccc(O)cc3)N2C1=O` showed a composite z-score of -1.09. `COc1ccc(C#Cc2ccc3c(c2)[C@]2(C(=O)N3)[C@H](c3ccc(O)cc3)N3[C@H](c4ccccc4)[C@H](c4ccccc4)OC(=O)[C@H]3[C@@H]2C(=O)N2CCc3cc(OC)c(OC)cc3C2)cc1` gave a composite z-score of 1.26. With `[N-]=[N+]=Nc1ccccc1C[C@]1(C(=O)NCC(O)CO)N=C(c2ccc(OCCCO)cc2)O[C@H]1c1ccccc1` (some centres not stated) the composite z-score was 0.544. Work on `CC(C)(C)OC(=O)CC[C@]1(C(=O)NCCN2CCOCC2)COC(c2ccc(OCCCO)cc2)=N1` yielded a composite z-score of 0.743. `[N-]=[N+]=NCc1ccccc1C[C@@]1(C(=O)NCC(O)CO)N=C(c2ccc(OCCCO)cc2)O[C@@H]1c1ccccc1` (some centres not stated) showed a composite z-score of -0.538. `CC(C)[Si](C#CCCCC#N)(Oc1ccccc1Br)C(C)C` gave a composite z-score of 0.693. Compound `C=CCN1Cc2ccccc2[C@@H]2OC(c3ccc(OCCCO)cc3)=N[C@]2(CCS(=O)(=O)c2ccccc2)C1=O` has a composite z-score of 1.32. Work on `CCOC(=O)C1=C[C@@H](C(C)C)N(S(=O)(=O)c2ccc(C)cc2)[C@H]1c1ccccc1F` yielded a composite z-score of 0.791. `[N-]=[N+]=NCc1ccccc1[C@@H]1OC(c2ccc(OCCCO)cc2)=N[C@]1(CCS(=O)(=O)c1ccccc1)C(N)=O` gave a composite z-score of 1.32. `OCCCC1=CC(C2CC2)N(Cc2cccc(OC(F)(F)F)c2)CC1` (configuration not stated) was tested, and the composite z-score was -0.798. `Cc1ccc([C@H]2C(C(=O)O)=CCN2S(=O)(=O)c2ccc(C)cc2)cc1` was tested, and the composite z-score was 0.47. Work on `COc1ccc([Si](C)(C)[C@H]2[C@H](CCO)O[C@@]3(C(=O)N(Cc4ccccc4)c4ccc(N5CCCCC5=O)cc43)[C@@H]2C)cc1` yielded a composite z-score of 0.737. With `CC#CC(=O)Oc1ccc(Br)cc1C=CC(=O)OCC` the composite z-score was -0.108. `COc1cc(OC)c(C(O)C2C=CC3C(=O)NC(=O)C3N2Nc2ccccn2)cc1Br` (configuration not stated) was tested, and the composite z-score was 0.398. `O=C1[C@H]2C=C(I)[C@H](C[C@@H]2OCCCCO)[C@@]12CO2` showed a composite z-score of 0.0622. With `C=C(CCCC)/C(=C/C[C@H](OC(C)=O)c1ccc(OCCO)cc1)c1cnc2ccccc2c1` the composite z-score was 0.209. For `COc1ccc(CCNC(=O)[C@@]2(C)c3ccccc3C(=O)N(c3ccc(C)cn3)[C@H]2c2ccc(CO)cc2)cc1`, the composite z-score was -0.831. For `C=CCC(OC(C)=O)[C@@H]1[C@@H](N(Cc2ccc(-c3cccc(C(F)(F)F)c3)o2)C(=O)Cc2ccc(OC)cc2)c2cc(OCCCO)ccc2N1C(=O)c1ccc2ccccc2c1` (some centres not stated), the composite z-score was -1.46. `CN(C)CCCC[C@@H]1NC(=O)[C@H]2C[C@@H](C(=O)NCCCCCN)[C@@H](c3cccc(OCCO)c3)N2C1=O` showed a composite z-score of 1.06. For `CC(=CC1CCCCC1)[C@@H](NC(=O)c1cccnc1)c1ccc(-c2ccccc2)cc1`, the composite z-score was -1.11. `C=C(CCCC)/C(=C/C[C@H](OC(C)=O)c1ccccc1OCCO)c1cnc2ccccc2c1` was tested, and the composite z-score was -0.0183. With `O=C1OCCC=C[C@H]2OC34C=CCN(CCN5CCOCC5)C(=O)[C@H]3N(CCCCCO)C(=O)[C@@H]4C12` (some centres not stated) the composite z-score was 0.454. `COC(=O)[C@@]1(Cc2ccc(F)cc2)[C@H]2c3cc(C(=O)N(C)C)n(Cc4cc(C)n(C)n4)c3C[C@H]2CN1C(=O)c1ccccc1` gave a composite z-score of 0.716.
